In general, inhibition refers to the drop in the measured response relative to a control, in per cent.

Common to all, as to format: functional
The target of assay [1] is Solute carrier family 2, facilitated glucose transporter member 1 (Homo sapiens) (UniProt P11166). Nature of the assay: ST_JUDE_LEISH: Cytotoxicity at 2uM final concentration against transgenic Leishmania Mexicana promastigotes LmGLUT1 that are glucose transport deficient and complemented with the human glucose transporter GLUT1. Activity is measured by DNA content using SYBR green in vitro.
Sequence of Solute carrier family 2, facilitated glucose transporter member 1 (Homo sapiens) (P11166 whole entry): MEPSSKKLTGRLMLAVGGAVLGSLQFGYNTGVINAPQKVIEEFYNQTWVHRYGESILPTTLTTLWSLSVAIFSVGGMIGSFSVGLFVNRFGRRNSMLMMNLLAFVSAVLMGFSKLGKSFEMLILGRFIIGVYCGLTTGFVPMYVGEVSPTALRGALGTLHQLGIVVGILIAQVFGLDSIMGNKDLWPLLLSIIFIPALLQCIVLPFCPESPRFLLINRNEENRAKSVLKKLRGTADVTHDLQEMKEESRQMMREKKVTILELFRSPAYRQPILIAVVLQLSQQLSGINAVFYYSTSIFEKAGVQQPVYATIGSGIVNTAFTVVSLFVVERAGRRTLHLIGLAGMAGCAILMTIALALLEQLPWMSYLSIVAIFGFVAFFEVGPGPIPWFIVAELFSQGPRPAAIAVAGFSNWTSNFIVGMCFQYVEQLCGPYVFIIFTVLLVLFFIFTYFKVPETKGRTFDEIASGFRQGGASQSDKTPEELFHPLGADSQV

For assay [2], the target named is Hexose transporter 1 (Plasmodium falciparum) (UniProt O97467). Description: ST_JUDE_LEISH: Cytotoxicity at 2uM final concentration against transgenic Leishmania Mexicana promastigotes LmPfHT that are glucose transport deficient and complemented with the Plasmodium falciparum hexose transporter. Activity is measured by DNA content using SYBR green in vitro.
The target of assay [3] is Glucose transporter (Leishmania mexicana) (UniProt O61059). Nature of the assay: ST_JUDE_LEISH: Cytotoxicity at 2uM final concentration against transgenic Leishmania Mexicana promastigotes LmGT2 that are glucose transport deficient and complemented with the L. Mexicana glucose transporter 2. Activity is measured by DNA content using SYBR green in vitro.

Regarding `CCN1CCC(N(CCCCCCc2ccc(C(F)(F)F)cc2)C(=O)Cn2c(CCc3cccc(F)c3F)cc(=O)c3ccccc32)CC1`, the values for the inhibition in assay [1], in assay [2] and in assay [3] were 5.17%, 3.94% and 2.53%, respectively.

Take `CCOc1cc(C(=O)NC2CCN(Cc3ccccc3)CC2)ccc1-c1nc2cc(Cl)c(F)cc2[nH]1`: the inhibition in assay [1] came to 3.61%; in assay [2], 2.49%; in assay [3], 3.19%.

`Cc1ccc(C(=O)NC2CC2)cc1-c1ccc2c(cnn2S(=O)(=O)c2ccc(F)cc2)c1`: the results for the inhibition in assay [1], in assay [2] and in assay [3] were 3.39%, 3.78% and 0.4%, respectively.

With `COc1cccc(CN2CCC(N3CCc4cc(NC(=O)c5cc(C)on5)ccc43)C2)c1OC` (stereo not drawn), the inhibition in assay [1] came to 1.63%; in assay [2], 5.08%; in assay [3], 4.28%.

Regarding `Cc1ccccc1C1CCN(C2CCC(NC(=O)c3ccc(-c4ccccc4)s3)CC2)CC1` (stereo not drawn), the inhibition in assay [1] amounted to 1.32%; in assay [2], 0.48%; in assay [3] it was 0.02%.

In the case of `FC(F)(F)COc1ccc2ccccc2c1CNCCCCCCNCc1c(OCC(F)(F)F)ccc2ccccc12`, the inhibition was 1.61% in assay [1], 0.57% in assay [2] and -1.38% in assay [3].

With `COc1ccc2nccc(N(C)CC3(O)CCC(NCc4ccc5c(n4)NC(=O)CS5)CC3)c2n1` (stereo not drawn), the inhibition in assay [1] was 3.69%; in assay [2] it was 3.78%; in assay [3], 1.23%.

On to `Cc1cc(NC(=O)Nc2ccc(I)c(OCCN(C)C)c2)ccc1Br`, for which the inhibition in assay [1] is 10.5%; in assay [2], 7.25%; in assay [3] it was 6.57%.

Consider `c1cncc(CCNCc2cccc(-c3ccc(-c4nc5ccccc5[nH]4)s3)c2)c1`, for which the inhibition came out at 7.99% in assay [1], 7.19% in assay [2] and 4.65% in assay [3].

In the case of `Fc1ccc2[nH]c(-c3cccc(-c4cccc(CNCc5ccccc5)c4)c3)nc2c1`, the results for the inhibition in assay [1], in assay [2] and in assay [3] were 0.07%, -0.96% and -0.93%, respectively.

`O=C(Nc1cccc(-c2cccc(-c3nc4cc(F)ccc4[nH]3)c2)c1)c1csnn1`: the values for the inhibition in assay [1], in assay [2] and in assay [3] were 6.12%, 4.57% and 1.83%, respectively.

With `CCc1ccc(NC(=O)c2cccc(CN3CCCN(CC4CCCCC4)CC3)c2)cc1`, the results for the inhibition in assay [1], in assay [2] and in assay [3] were 1.02%, 1.36% and -2.12%, respectively.

With `O=C(/C=C/c1ccc(Cl)c(Cl)c1)N1CCN(C(=O)Nc2ccc(F)c(Cl)c2)CC1`, the inhibition in assay [1] is 9.87%; in assay [2] it was 8.92%; in assay [3] it was 11.1%.

Consider `O=C(Nc1cccc(-c2csc(-c3nc4ccccc4[nH]3)c2)c1)c1ccoc1`, for which the figures for the inhibition in assay [1], in assay [2] and in assay [3] were 3.4%, 3.05% and 1.11%, respectively.

For the compound `Cc1cc(-c2cccc(CNC3CCN(C)CC3)c2)ccc1S(=O)(=O)NCc1ccccc1`, the inhibition in assay [1] amounted to 4.02%; in assay [2], 3.65%; in assay [3], 4.62%.

As to `N#Cc1ccc(N2CCN(Cc3ccc(-c4ccc(-c5nc6cc(C(F)(F)F)ccc6[nH]5)cc4)cc3)CC2)nc1`, the inhibition in assay [1] came out at 2.63%; in assay [2], 4.69%; in assay [3], 1.55%.

Turning to `COc1cc(CS(C)(=O)=O)ccc1Nc1nccc(-c2c(-c3cccc(NC(=O)c4c(F)cccc4F)c3)nn3ccccc23)n1`, the inhibition stood at 13.5% in assay [1], 20.7% in assay [2] and 7.36% in assay [3].

In the case of `CCCCN1CCN(c2cc(NS(=O)(=O)c3ccc(C(=O)Nc4ccc(C(F)(F)F)cc4)cc3)ccc2OC)CC1`, the inhibition in assay [1] turned out to be 3.79%; in assay [2], 5.5%; in assay [3] it was 0.69%.

On to `CCOC(=O)c1ccc(NC(=O)NCCCC2CCCN(CCCCCNC(=O)/C=C/c3ccc(Cl)c(Cl)c3)C2)cc1` (stereo not drawn), for which the inhibition in assay [1] was found to be 1.46%; in assay [2] it was 1.66%; in assay [3], 0.52%.

Regarding `COc1ccc(S(=O)(=O)N2CCCc3ccc(Br)cc32)cc1N1CCN(C(=O)C(Cl)(Cl)Cl)CC1`, the inhibition worked out at 2.54% in assay [1], 2.99% in assay [2] and 1.28% in assay [3].

Turning to `O=C(NC1CCCC1)c1ccc(N2CCC(NCc3cc4cc(Cl)ccc4[nH]3)CC2)cc1`, the inhibition in assay [1] was 2.79%; in assay [2] it was 3.34%; in assay [3], 2.98%.

Turning to `CO/C(=C\C=C\c1cc2cc(Cl)c(Cl)cc2[nH]1)C(=O)NCCCN1CCN(Cc2ccccc2)CC1`, the inhibition in assay [1] turned out to be 2.32%; in assay [2], 0.91%; in assay [3], 2.11%.

With `O=C(NCCc1ccc(F)cc1)c1ccc(N2CCN(c3ccncc3)CC2)nc1`, the figures for the inhibition in assay [1], in assay [2] and in assay [3] were 2.72%, 0.74% and -4.35%, respectively.

As for `O=C(Nc1ccc(C(F)(F)F)cc1)c1ccc(S(=O)(=O)NC2CCN(CC3CCCCC3)CC2)cc1`, the inhibition is 1.19% in assay [1], 0.54% in assay [2] and -1.52% in assay [3].

For `Clc1ccc(/N=C(/NCCCCCCCN/C(=N\c2ccc(Cl)cc2)Nc2ccc(Cl)cc2)Nc2ccc(Cl)cc2)cc1`, the inhibition is 0.4% in assay [1], 1.89% in assay [2] and -1.85% in assay [3].

In the case of `Nc1nc2c(ncn2COC2COP(=O)(O)OC2)c(=O)[nH]1` (stereo not drawn), the inhibition was 12.2% in assay [1], 12% in assay [2] and 12.3% in assay [3].

Take `OCCN1CCN(Cc2cccc(-c3cccc(-c4nc5cc(F)ccc5[nH]4)c3)c2)CC1`: the inhibition is 0.05% in assay [1], 1.75% in assay [2] and -0.17% in assay [3].

As to `CCOc1cc2ccccc2cc1CNCCCCCCNCc1cc2ccccc2cc1OCC`, the inhibition in assay [1] stood at 5.01%; in assay [2] it was 7.4%; in assay [3], 0.64%.

For the compound `CCC(C)CN1CCCN(c2ccc(NC(=O)c3cccs3)cc2)CC1` (stereo not drawn), the inhibition in assay [1] is 1.62%; in assay [2], -0.95%; in assay [3], 5.89%.

In the case of `Cc1c[nH]c2ccc(/C=C/C(=O)NC3CCC(CCN4CCc5ccc(C#N)cc5CC4)CC3)cc12` (stereo not drawn), the inhibition in assay [1] was found to be 5.06%; in assay [2], 5.55%; in assay [3], 0.32%.

For the compound `CC(C)c1ccc(S(=O)(=O)Nc2cccc(CCN3CCC(N4CCCCC4)CC3)c2)cc1`, the inhibition in assay [1] amounted to 38%; in assay [2], 4.08%; in assay [3], 1.03%.

Values taken from ChEMBL document CHEMBL3433997, “St. Jude Leishmania screening dataset” (2016).
